{"source": "the supplement of paper PMC10849652", "experiment_in_all_cases": "log2 fold change, soluble protein after heating vs DMSO (PISA); higher = thermal stabilisation; K562 cells, 10 uM, 30 min; active = over 0.2 and 3.5 SD of the protein, either way, in both replicates (recomputed)", "key": {"bafetinib": {"compound": "Cc1ccc(NC(=O)c2ccc(CN3CC[C@H](N(C)C)C3)c(C(F)(F)F)c2)cc1Nc1nccc(-c2cncnc2)n1 [bafetinib]", "in_short": "(§1)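 Values are thermal stability changes relative to control samples and are taken from duplicates. They are stated as log2 fold changes. Before quantification by TMTpro 16plex LC-MS/MS with equalised channel sums, K562 cells at 2×10^6 cells/mL were treated with 10 μM compound for 30 min, heated in aliquots for 3 min across 48°C-58°C, pooled, extracted in PBS with 0.5% NP-40 at 4°C, and centrifuged at 21,000xg for 90 min to give the soluble supernatant.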"}, "[1]": {"compound": "Cc1cccc(CC(=O)N2CCc3c2ccc(-c2cn(C)c4ncnc(N)c24)c3F)n1", "in_short": "as §1"}, "nilotinib": {"compound": "Cc1cn(-c2cc(NC(=O)c3ccc(C)c(Nc4nccc(-c5cccnc5)n4)c3)cc(C(F)(F)F)c2)cn1 [nilotinib]", "in_short": "as §1"}, "[2]": {"compound": "Cc1nc(Nc2n[nH]c3c2CN(C(=O)N[C@H](CN(C)C)c2ccccc2)C3(C)C)c2sccc2n1", "in_short": "as §1"}, "dasatinib": {"compound": "Cc1nc(Nc2ncc(C(=O)Nc3c(C)cccc3Cl)s2)cc(N2CCN(CCO)CC2)n1 [dasatinib]", "in_short": "as §1"}, "[3]": {"compound": "Cc1ncc(-c2ccnc(Nc3ccc(S(C)(=O)=O)cc3)n2)n1C(C)C", "in_short": "as §1"}, "[4]": {"compound": "Cn1cc(-c2ccc3nnc(C(F)(F)c4ccc5ncccc5c4)n3n2)cn1", "in_short": "as §1"}, "tipifarnib": {"compound": "Cn1cncc1[C@@](N)(c1ccc(Cl)cc1)c1ccc2c(c1)c(-c1cccc(Cl)c1)cc(=O)n2C [tipifarnib]", "in_short": "as §1"}, "mubritinib": {"compound": "FC(F)(F)c1ccc(/C=C/c2nc(COc3ccc(CCCCn4ccnn4)cc3)co2)cc1 [mubritinib]", "in_short": "as §1"}, "[5]": {"compound": "Cn1cc(-c2ccc3c(c2)CCN3C(=O)Cc2cccc(C(F)(F)F)c2)c2c(N)ncnc21", "in_short": "as §1"}}, "note": "Of roughly 7,900 targets only a part is listed; those with a hit were picked by preference. About 0.6% of all pairs of compound and target were hits. A number with no mark means an inactive call."}
{"target": "MED12 isoform 2 (UniProt Q93074)", "sequence (Q93074 whole entry, looked up)": "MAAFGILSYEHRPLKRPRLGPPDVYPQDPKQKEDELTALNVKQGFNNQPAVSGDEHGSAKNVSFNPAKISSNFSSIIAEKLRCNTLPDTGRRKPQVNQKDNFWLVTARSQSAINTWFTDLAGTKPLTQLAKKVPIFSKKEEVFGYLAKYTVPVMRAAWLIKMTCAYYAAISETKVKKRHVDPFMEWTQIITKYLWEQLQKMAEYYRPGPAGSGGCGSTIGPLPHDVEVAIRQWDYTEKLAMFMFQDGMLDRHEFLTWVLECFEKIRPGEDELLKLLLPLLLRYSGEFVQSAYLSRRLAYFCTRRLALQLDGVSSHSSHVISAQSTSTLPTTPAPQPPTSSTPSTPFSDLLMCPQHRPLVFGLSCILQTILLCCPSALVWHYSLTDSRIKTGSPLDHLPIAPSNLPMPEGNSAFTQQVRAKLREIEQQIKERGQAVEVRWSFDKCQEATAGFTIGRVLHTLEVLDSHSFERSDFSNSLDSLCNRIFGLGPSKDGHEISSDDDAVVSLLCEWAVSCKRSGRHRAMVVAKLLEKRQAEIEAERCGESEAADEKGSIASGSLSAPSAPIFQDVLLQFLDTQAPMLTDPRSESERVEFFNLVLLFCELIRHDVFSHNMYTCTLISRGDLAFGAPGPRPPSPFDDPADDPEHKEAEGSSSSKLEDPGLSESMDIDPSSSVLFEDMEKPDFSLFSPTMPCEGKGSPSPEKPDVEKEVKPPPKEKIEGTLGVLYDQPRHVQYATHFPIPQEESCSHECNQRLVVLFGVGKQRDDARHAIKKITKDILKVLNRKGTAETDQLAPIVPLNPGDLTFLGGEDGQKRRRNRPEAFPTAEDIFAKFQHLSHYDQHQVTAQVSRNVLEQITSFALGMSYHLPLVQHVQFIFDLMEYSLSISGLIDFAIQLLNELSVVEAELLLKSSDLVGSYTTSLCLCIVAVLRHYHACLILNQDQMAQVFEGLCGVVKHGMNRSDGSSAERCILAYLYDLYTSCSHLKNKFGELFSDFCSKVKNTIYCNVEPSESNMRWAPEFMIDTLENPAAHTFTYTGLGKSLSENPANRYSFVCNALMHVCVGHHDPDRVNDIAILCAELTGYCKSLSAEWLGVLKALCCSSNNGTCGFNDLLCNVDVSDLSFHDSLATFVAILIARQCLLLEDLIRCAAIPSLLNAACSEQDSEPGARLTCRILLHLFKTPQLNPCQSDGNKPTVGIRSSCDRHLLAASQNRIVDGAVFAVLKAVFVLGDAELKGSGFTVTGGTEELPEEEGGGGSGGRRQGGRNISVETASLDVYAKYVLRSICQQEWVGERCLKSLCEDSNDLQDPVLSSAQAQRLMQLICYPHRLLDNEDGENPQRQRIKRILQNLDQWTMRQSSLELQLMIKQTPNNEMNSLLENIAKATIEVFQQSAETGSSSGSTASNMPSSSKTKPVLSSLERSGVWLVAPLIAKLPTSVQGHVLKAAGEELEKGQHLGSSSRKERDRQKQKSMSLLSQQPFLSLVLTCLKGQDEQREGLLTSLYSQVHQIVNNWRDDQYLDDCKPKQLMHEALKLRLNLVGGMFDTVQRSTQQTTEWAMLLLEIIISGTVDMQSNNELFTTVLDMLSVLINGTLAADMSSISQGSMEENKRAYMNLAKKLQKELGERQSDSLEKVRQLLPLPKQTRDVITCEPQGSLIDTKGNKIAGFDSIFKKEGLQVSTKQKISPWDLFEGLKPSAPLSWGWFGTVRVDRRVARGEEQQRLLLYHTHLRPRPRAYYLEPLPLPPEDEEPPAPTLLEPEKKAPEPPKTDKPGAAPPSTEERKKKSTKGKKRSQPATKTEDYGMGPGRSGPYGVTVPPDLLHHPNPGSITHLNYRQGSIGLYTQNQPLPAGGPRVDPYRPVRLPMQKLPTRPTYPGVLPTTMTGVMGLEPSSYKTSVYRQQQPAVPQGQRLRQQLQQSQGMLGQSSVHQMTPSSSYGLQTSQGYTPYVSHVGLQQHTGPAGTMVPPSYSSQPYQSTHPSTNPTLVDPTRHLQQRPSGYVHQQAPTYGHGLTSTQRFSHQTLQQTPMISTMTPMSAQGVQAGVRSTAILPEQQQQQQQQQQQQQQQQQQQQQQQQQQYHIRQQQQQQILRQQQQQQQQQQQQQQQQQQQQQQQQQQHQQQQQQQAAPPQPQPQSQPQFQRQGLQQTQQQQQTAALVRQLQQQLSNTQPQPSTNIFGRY", "values": [{"measurement": "log2 fold change", "setting": "bafetinib", "result": -0.112}, {"measurement": "log2 fold change", "setting": "[1]", "result": 0.044}, {"measurement": "log2 fold change", "setting": "nilotinib", "result": -0.038}, {"measurement": "log2 fold change", "setting": "[2]", "result": 0.068}, {"measurement": "log2 fold change", "setting": "dasatinib", "result": -0.24}, {"measurement": "log2 fold change", "setting": "[3]", "result": -0.058}, {"measurement": "log2 fold change", "setting": "[4]", "result": 0.003}, {"measurement": "log2 fold change", "setting": "tipifarnib", "result": -0.071}, {"measurement": "log2 fold change", "setting": "mubritinib", "result": -0.103}]}
{"target": "ILRUN (UniProt Q9H6K1)", "sequence (Q9H6K1 whole entry, looked up)": "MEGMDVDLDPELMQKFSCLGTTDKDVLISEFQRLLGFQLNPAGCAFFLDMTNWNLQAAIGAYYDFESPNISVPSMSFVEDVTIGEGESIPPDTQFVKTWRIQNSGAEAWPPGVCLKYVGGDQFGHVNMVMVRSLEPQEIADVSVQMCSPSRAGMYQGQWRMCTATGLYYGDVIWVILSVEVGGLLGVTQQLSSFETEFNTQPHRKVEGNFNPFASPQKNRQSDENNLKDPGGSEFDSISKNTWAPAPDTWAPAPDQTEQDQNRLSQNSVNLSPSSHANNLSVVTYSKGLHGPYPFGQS", "values": [{"measurement": "log2 fold change", "setting": "bafetinib", "result": -0.05}, {"measurement": "log2 fold change", "setting": "nilotinib", "result": -0.01}, {"measurement": "log2 fold change", "setting": "[2]", "result": -0.086}, {"measurement": "log2 fold change", "setting": "dasatinib", "result": -0.08}, {"measurement": "log2 fold change", "setting": "[3]", "result": "0.258 (active)"}, {"measurement": "log2 fold change", "setting": "[5]", "result": -0.013}, {"measurement": "log2 fold change", "setting": "[4]", "result": -0.039}, {"measurement": "log2 fold change", "setting": "tipifarnib", "result": -0.023}, {"measurement": "log2 fold change", "setting": "mubritinib", "result": 0.029}]}
{"target": "MDC1 (UniProt Q14676)", "values": [{"measurement": "log2 fold change", "setting": "bafetinib", "result": -0.1}, {"measurement": "log2 fold change", "setting": "[1]", "result": -0.269}, {"measurement": "log2 fold change", "setting": "nilotinib", "result": 0.037}, {"measurement": "log2 fold change", "setting": "[2]", "result": 0.02}, {"measurement": "log2 fold change", "setting": "dasatinib", "result": 0.398}, {"measurement": "log2 fold change", "setting": "[3]", "result": -0.191}, {"measurement": "log2 fold change", "setting": "[5]", "result": -0.031}, {"measurement": "log2 fold change", "setting": "[4]", "result": -0.043}, {"measurement": "log2 fold change", "setting": "tipifarnib", "result": 0.058}, {"measurement": "log2 fold change", "setting": "mubritinib", "result": -0.038}]}
{"target": "IP6K1 (UniProt Q92551)", "sequence (Q92551 whole entry, looked up)": "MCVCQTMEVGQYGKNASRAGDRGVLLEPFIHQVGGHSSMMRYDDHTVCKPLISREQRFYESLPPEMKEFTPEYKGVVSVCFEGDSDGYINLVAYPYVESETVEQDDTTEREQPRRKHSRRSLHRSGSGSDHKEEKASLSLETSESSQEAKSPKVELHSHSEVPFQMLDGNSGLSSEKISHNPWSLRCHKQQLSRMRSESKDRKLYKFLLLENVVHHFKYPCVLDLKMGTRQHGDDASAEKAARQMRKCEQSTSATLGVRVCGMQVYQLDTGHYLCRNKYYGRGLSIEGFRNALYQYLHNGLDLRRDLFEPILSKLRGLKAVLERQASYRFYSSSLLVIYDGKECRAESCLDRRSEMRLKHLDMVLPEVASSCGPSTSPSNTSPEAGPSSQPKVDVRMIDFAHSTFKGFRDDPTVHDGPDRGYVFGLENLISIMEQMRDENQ", "values": [{"measurement": "log2 fold change", "setting": "bafetinib", "result": 0.02}, {"measurement": "log2 fold change", "setting": "[1]", "result": 0.033}, {"measurement": "log2 fold change", "setting": "dasatinib", "result": -0.361}, {"measurement": "log2 fold change", "setting": "[5]", "result": 0.024}, {"measurement": "log2 fold change", "setting": "[4]", "result": 0.116}, {"measurement": "log2 fold change", "setting": "tipifarnib", "result": -0.038}, {"measurement": "log2 fold change", "setting": "mubritinib", "result": 0.137}]}
{"target": "LAPTM4B (UniProt Q86VI4)", "sequence (Q86VI4 whole entry, looked up)": "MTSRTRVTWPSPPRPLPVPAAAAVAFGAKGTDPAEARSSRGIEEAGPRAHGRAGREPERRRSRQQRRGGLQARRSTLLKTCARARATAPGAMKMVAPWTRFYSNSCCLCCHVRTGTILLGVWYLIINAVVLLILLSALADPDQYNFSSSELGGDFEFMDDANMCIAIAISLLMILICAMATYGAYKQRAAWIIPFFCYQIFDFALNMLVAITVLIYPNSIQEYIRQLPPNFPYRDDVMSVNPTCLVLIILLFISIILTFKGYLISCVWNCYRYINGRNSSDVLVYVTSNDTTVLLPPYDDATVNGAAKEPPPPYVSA", "values": [{"measurement": "log2 fold change", "setting": "bafetinib", "result": 0.024}, {"measurement": "log2 fold change", "setting": "[1]", "result": -0.137}, {"measurement": "log2 fold change", "setting": "mubritinib", "result": 0.017}]}
{"target": "KPNA4 (UniProt O00629)", "sequence (O00629 whole entry, looked up)": "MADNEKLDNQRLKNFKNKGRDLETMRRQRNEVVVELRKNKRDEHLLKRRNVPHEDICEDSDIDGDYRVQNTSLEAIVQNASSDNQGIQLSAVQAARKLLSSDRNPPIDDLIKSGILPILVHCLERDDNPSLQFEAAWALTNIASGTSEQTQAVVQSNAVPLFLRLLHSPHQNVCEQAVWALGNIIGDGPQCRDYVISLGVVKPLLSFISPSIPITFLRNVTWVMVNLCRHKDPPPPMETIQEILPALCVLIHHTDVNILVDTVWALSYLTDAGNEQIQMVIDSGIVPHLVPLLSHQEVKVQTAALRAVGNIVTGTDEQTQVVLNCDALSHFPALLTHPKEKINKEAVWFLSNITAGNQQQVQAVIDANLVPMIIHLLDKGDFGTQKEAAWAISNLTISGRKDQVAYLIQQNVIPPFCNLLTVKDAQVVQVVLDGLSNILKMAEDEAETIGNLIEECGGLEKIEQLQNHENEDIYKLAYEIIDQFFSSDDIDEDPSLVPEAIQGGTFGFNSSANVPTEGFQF", "values": [{"measurement": "log2 fold change", "setting": "bafetinib", "result": -0.111}, {"measurement": "log2 fold change", "setting": "[1]", "result": 0.021}, {"measurement": "log2 fold change", "setting": "nilotinib", "result": 0.04}, {"measurement": "log2 fold change", "setting": "[2]", "result": -0.155}, {"measurement": "log2 fold change", "setting": "dasatinib", "result": -0.017}, {"measurement": "log2 fold change", "setting": "[3]", "result": -0.033}, {"measurement": "log2 fold change", "setting": "[5]", "result": 0.021}, {"measurement": "log2 fold change", "setting": "[4]", "result": 0.032}, {"measurement": "log2 fold change", "setting": "tipifarnib", "result": -0.004}, {"measurement": "log2 fold change", "setting": "mubritinib", "result": 0.093}]}
{"target": "MGRN1 isoform 2 (UniProt O60291)", "sequence (O60291 whole entry, looked up)": "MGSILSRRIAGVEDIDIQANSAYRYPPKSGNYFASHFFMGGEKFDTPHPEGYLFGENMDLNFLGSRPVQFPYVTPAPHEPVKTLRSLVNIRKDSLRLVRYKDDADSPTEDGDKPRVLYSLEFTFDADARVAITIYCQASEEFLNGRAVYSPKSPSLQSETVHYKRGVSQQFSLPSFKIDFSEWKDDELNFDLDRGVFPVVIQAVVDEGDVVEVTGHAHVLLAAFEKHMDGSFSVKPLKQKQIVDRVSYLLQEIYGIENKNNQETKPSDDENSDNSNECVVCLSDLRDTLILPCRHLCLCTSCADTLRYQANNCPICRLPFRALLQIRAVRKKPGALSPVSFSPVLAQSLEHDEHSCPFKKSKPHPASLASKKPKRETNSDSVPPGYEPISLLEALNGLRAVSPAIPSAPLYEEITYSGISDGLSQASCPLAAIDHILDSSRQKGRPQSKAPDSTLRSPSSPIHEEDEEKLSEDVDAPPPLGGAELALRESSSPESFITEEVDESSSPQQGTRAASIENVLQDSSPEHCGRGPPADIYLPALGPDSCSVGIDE", "values": [{"measurement": "log2 fold change", "setting": "bafetinib", "result": -0.07}, {"measurement": "log2 fold change", "setting": "[1]", "result": -0.227}, {"measurement": "log2 fold change", "setting": "[5]", "result": -0.149}, {"measurement": "log2 fold change", "setting": "[4]", "result": 0.027}, {"measurement": "log2 fold change", "setting": "tipifarnib", "result": 0.2}]}
{"target": "MBLAC1 (UniProt A4D2B0)", "sequence (A4D2B0 whole entry, looked up)": "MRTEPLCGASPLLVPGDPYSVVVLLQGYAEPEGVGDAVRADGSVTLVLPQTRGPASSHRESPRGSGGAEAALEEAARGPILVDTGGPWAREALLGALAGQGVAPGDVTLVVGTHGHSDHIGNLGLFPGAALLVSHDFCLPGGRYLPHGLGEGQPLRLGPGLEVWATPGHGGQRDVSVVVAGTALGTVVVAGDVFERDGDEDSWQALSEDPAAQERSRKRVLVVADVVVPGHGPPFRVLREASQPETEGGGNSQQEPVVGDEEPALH", "values": [{"measurement": "log2 fold change", "setting": "bafetinib", "result": -0.017}, {"measurement": "log2 fold change", "setting": "[1]", "result": 0.065}, {"measurement": "log2 fold change", "setting": "dasatinib", "result": -0.129}, {"measurement": "log2 fold change", "setting": "[5]", "result": 0.086}, {"measurement": "log2 fold change", "setting": "[4]", "result": -0.125}, {"measurement": "log2 fold change", "setting": "tipifarnib", "result": 0.094}, {"measurement": "log2 fold change", "setting": "mubritinib", "result": -0.045}]}
{"target": "MFSD1 isoform 6 (UniProt Q9H3U5)", "sequence (Q9H3U5 whole entry, looked up)": "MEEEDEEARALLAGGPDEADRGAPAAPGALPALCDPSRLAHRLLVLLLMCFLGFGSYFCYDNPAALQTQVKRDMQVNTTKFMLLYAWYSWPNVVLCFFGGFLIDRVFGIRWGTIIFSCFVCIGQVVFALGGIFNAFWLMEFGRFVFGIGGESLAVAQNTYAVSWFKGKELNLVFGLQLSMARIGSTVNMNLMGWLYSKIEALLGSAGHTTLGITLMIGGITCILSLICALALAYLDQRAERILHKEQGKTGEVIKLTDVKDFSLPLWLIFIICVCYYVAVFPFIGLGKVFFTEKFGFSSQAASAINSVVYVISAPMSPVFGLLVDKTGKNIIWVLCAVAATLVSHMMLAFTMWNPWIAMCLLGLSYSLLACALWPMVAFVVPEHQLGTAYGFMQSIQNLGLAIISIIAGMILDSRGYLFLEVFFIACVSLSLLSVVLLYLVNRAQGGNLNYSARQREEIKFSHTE", "values": [{"measurement": "log2 fold change", "setting": "bafetinib", "result": -0.123}, {"measurement": "log2 fold change", "setting": "[1]", "result": 0.066}, {"measurement": "log2 fold change", "setting": "nilotinib", "result": -0.017}, {"measurement": "log2 fold change", "setting": "[2]", "result": 0.046}, {"measurement": "log2 fold change", "setting": "[3]", "result": -0.016}, {"measurement": "log2 fold change", "setting": "[5]", "result": -0.034}, {"measurement": "log2 fold change", "setting": "[4]", "result": 0.033}, {"measurement": "log2 fold change", "setting": "tipifarnib", "result": 0.05}, {"measurement": "log2 fold change", "setting": "mubritinib", "result": 0.005}]}
{"target": "LMBR1 isoform 3 (UniProt Q8WVP7)", "values": [{"measurement": "log2 fold change", "setting": "bafetinib", "result": -0.182}, {"measurement": "log2 fold change", "setting": "[1]", "result": 0.007}, {"measurement": "log2 fold change", "setting": "dasatinib", "result": 0.012}, {"measurement": "log2 fold change", "setting": "[5]", "result": 0.093}, {"measurement": "log2 fold change", "setting": "[4]", "result": -0.143}, {"measurement": "log2 fold change", "setting": "tipifarnib", "result": -0.044}, {"measurement": "log2 fold change", "setting": "mubritinib", "result": 0.063}]}
